Values joined by “and” are separate entries in the source; they are usually repeats but may differ in a detail not shown here. Identical values can stand only once. Counter-ions that a name gives are not always drawn.
Tests used:
Assay in all cases: cell viability relative to vehicle control; higher = less cytotoxic
Settings in all cases: 10 µM
K562 = system: K562
In short: (§1)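 Mutant clones made by CRISPR editing and their isogenic wild-type counterparts, from four leukaemia lines, were exposed to a single 10 µM dose of each library compound for 48 h. The supernatant was then removed and CellTiter-Glo luminescence was read. Viability was reported as percent of the on-plate vehicle control.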

MARIMO = system: MARIMO
In short: as §1

MOLM14 = system: MOLM14
In short: as §1

OCI-AML2 = system: OCI-AML2
In short: as §1

Compound	cell viability (K562; SRSF2 genotype: SRSF2 P95H/wt)	cell viability (K562; SRSF2 genotype: SRSF2 wt/wt)	cell viability (MARIMO; SRSF2 genotype: SRSF2 P95H/wt)	cell viability (MARIMO; SRSF2 genotype: SRSF2 wt/wt)	cell viability (MOLM14; SRSF2 genotype: SRSF2 P95H/wt)	cell viability (MOLM14; SRSF2 genotype: SRSF2 wt/wt)	cell viability (OCI-AML2; SRSF2 genotype: P95H/wt)	cell viability (OCI-AML2; SRSF2 genotype: wt/wt)
Cc1c(C(=O)Nc2ccc(Oc3ccnc4[nH]cc(-c5ccccc5)c34)c(F)c2)c(=O)n(-c2ccc(F)cc2)n1C	75.3% and 86.8%	76.8%	84.7%	88.2%	8.77%	13.1%	24.8%	35.5%
CC(CN(C)C)Oc1nc(Nc2cc3cccc(Cl)c3cn2)cnc1C#N (stereo not drawn)	50.7% and 62.5%	44.9%	62.2%	56.3%	15.7%	8.7%	17%	18.5%
CC(C)=CC(O)C/C(C)=C/COc1c2ccoc2cc2oc(=O)ccc12 (stereo not drawn) [Notopterol]	72.4% and 82.5%	76.1%	64.7%	57.1%	71.2%	56.4%	51.5%	43%
O=C1NCCc2[nH]c(-c3ccncc3)cc21	50.4% and 42%	63.5%	12.7%	7.5%	1.91%	0.86%	4.1%	14.9%
COC(=O)c1ccc(O)c(O)c1 [Methyl protocatechuate]	105%	105%	90.5%	101%	101%	109%	117%	97.9%
CC(C)=CCC[C@](C)(O[C@@H]1O[C@H](CO)[C@@H](O)[C@H](O)[C@H]1O)[C@H]1CC[C@]2(C)[C@@H]1[C@H](O)C[C@@H]1[C@@]3(C)CC[C@H](O[C@@H]4O[C@H](CO)[C@@H](O)[C@H](O)[C@H]4O[C@@H]4O[C@H](CO)[C@@H](O)[C@H](O)[C@H]4O)C(C)(C)[C@@H]3CC[C@]12C [Ginsenoside Rd]	99.2% and 91.3%	93.4%	94%	96.8%	91.8%	94.5%	88%	103%
Nc1ccccc1NC(=O)c1ccc(CNc2nccc(-c3cccnc3)n2)cc1 [Mocetinostat (MGCD0103)]	4.12% and 14.8%	10.5%	7.4%	9.28%	0.6%	0.42%	0.44%	3.29%
CC(C)S(=O)(=O)c1ccc2nccc(Nc3ccc4scnc4c3)c2c1	60.2% and 78.2%	63.7%	101%	108%	75.2%	78.2%	83.2%	88.5%
CC(C)C(=O)Oc1ccc(CO)cc1[C@H](CCN(C(C)C)C(C)C)c1ccccc1 [Fesoterodine Fumarate]	97.2% and 107%	102%	91.7%	98.4%	102%	104%	113%	98%
CC(C)CCCC(C)CCCC(C)CCCCC(C)CCCC(C)CCCC(C)C (stereo not drawn) [Squalane]	109% and 97%	108%	105%	106%	103%	108%	103%	100%
Cc1cnc(NC(=O)C2=C(O)c3ccccc3S(=O)(=O)N2C)s1 [Meloxicam (Mobic)]	98.6% and 90.8%	90%	86.4%	103%	90.8%	92.7%	86.6%	99.4%
CCCCCCOc1cc(C)c(O)c(C)c1C [HTHQ(1-O-Hexyl-2,3,5-trimethylhydroquinone)]	93.5% and 93.8%	106%	89.1%	96%	91.1%	102%	98.7%	107%
CNc1nc(Nc2cn(C(C)(C)C#N)nc2C)ncc1C(F)(F)F	101% and 102%	103%	101%	108%	98.8%	101%	102%	105%
Cn1c(=O)c2[nH]cnc2n(C)c1=O [Aminophylline (Truphylline)]	91.1% and 89.1%	89.2%	83.4%	95.7%	86.8%	89.8%	88.9%	102%
CN(C)CCC[C@@]1(c2ccc(F)cc2)OCc2cc(C#N)ccc21 [Escitalopram Oxalate]	87.5% and 88.8%	92.8%	85.4%	91.1%	89.4%	93.7%	89.2%	88.4%
Cn1cncc1[C@@](N)(c1ccc(Cl)cc1)c1ccc2c(c1)c(-c1cccc(Cl)c1)cc(=O)n2C [Tipifarnib (Zarnestra)]	24.9% and 31.7%	34.7%	34.5%	32.9%	29.9%	20.2%	19.9%	26%
CCCC[S+]([O-])c1sc2nc(-c3cccs3)cc(-c3ccccc3)c2c1N (stereo not drawn)	94.5% and 97%	92.9%	95%	109%	103%	99.4%	98.7%	98.8%
CC1(C)S[C@@H]2[C@H](NC(=O)Cc3ccccc3)C(=O)N2[C@H]1C(=O)O.CCN(CC)CCOC(=O)c1ccc(N)cc1 [Penicillin G Procaine]	107% and 104%	101%	104%	118%	99.7%	109%	97.8%	99.4%
CCOC(=O)c1c2c3c(cccc3[nH]c1=O)C(=O)c1ccccc1-2	95.8% and 97.2%	90.7%	84%	96.1%	90.7%	95.8%	92.4%	101%
CN1CC[C@@H](c2c(O)cc(O)c3c(=O)cc(-c4ccccc4Cl)oc23)[C@@H]1CO	5.12% and 15.8%	7.55%	7.83%	3.59%	2.24%	0.71%	1.64%	13.3%
COC(=O)c1cc(OC)c2c(c1-c1c(C(=O)OC)cc(OC)c3c1OCO3)OCO2 [Bifendate]	109%	98.7%	101%	101%	99.3%	101%	106%	94.3%

Compound	cell viability (K562; SRSF2 genotype: SRSF2 P95H/wt)	cell viability (K562; SRSF2 genotype: SRSF2 wt/wt)	cell viability (MARIMO; SRSF2 genotype: SRSF2 P95H/wt)	cell viability (MARIMO; SRSF2 genotype: SRSF2 wt/wt)	cell viability (MOLM14; SRSF2 genotype: SRSF2 P95H/wt)	cell viability (MOLM14; SRSF2 genotype: SRSF2 wt/wt)	cell viability (OCI-AML2; SRSF2 genotype: P95H/wt)	cell viability (OCI-AML2; SRSF2 genotype: wt/wt)
CCOc1cc(N2CCC(O)CC2)ccc1Nc1ncc2c(n1)N(C)c1ccccc1C(=O)N2C	91% and 89.7%	88%	73%	59.6%	62.4%	55.3%	58.3%	67.9%
CC(=C(CCOC(=O)C(C)C)SSC(CCOC(=O)C(C)C)=C(C)N(C=O)Cc1cnc(C)nc1N)N(C=O)Cc1cnc(C)nc1N (stereo in doubt) [Sulbutiamine]	99% and 93.5%	93.6%	84.7%	95.4%	84.2%	90.8%	84.7%	93.6%
CN(C)c1ccc(C(=C2C=CC(=[N+](C)C)C=C2)c2ccc(N(C)C)cc2)cc1 [Crystal violet]	0.3% and 0.45%	1.14%	0.76%	1.04%	0.09%	0.09%	0.06%	0.11%
O=C(O)c1ccc(N2C(=O)C(=Cc3ccc(-c4ccc([N+](=O)[O-])cc4)o3)C=C2c2ccccc2)cc1	86.8% and 85.4%	84.5%	104%	108%	82.2%	94%	97.9%	98.2%
COc1cc([C@H]2OC[C@H]3[C@@H]2CO[C@@H]3c2ccc(O[C@@H]3O[C@H](CO)[C@@H](O)[C@H](O)[C@H]3O)c(OC)c2)ccc1O[C@@H]1O[C@H](CO)[C@@H](O)[C@H](O)[C@H]1O [Pinoresinol diglucoside]	105% and 104%	101%	105%	108%	105%	103%	104%	109%
CC(ONC(=O)c1cc(C(F)(F)F)cc(C(F)(F)F)c1)C(=O)Nc1ccc(Cl)cc1 (stereo not drawn)	78.9% and 81%	78.8%	95.5%	102%	88.7%	93.2%	82%	90.7%
O=C(CCc1ccc(O)cc1)c1c(O)cc(O[C@@H]2O[C@H](CO)[C@@H](O)[C@H](O)[C@H]2O)cc1O [Trilobatin]	96.2% and 98.8%	96.8%	99.7%	105%	89.2%	98.9%	92.6%	106%
C[C@H]1COC2=C1C(=O)C(=O)c1c2ccc2c1CCCC2(C)C [Cryptotanshinone]	32.1% and 18.5%	47.8%	60.3%	76.1%	58.6%	69.2%	42.7%	46.5%
Cc1cc(OCc2nnc(SC3CCCC3)n2-c2cccnc2)ccc1-c1ccc(S(C)(=O)=O)cc1	0.65% and 0.74%	1.74%	0.85%	1.72%	0.25%	0.26%	0.24%	0.79%
COc1cc(/C=C/c2ccc(O)c(O)c2)cc(OC)c1 [3'-Hydroxypterostilbene]	74% and 61.4%	67.4%	29.2%	39.9%	21.3%	10.6%	44.4%	44.7%
COc1c(O[C@@H]2O[C@H](CO)[C@@H](O)[C@H](O)[C@H]2O)cc2occ(-c3ccc(O)cc3)c(=O)c2c1O [Tectoridin]	93% and 87.4%	84.8%	94.4%	95.3%	91.8%	96.1%	91%	97.8%
O=C1C[C@@H](c2ccc(O)cc2)Oc2cc(O)cc(O)c21 [Naringenin]	99.2% and 105%	103%	106%	107%	111%	112%	96.5%	96.7%
CC[C@H]1OC(=O)C[C@@H](O)[C@H](C)[C@@H](O[C@@H]2O[C@H](C)[C@@H](O)[C@H](N(C)C)[C@H]2O)[C@@H](CCN2C[C@H](C)C[C@H](C)C2)C[C@@H](C)C(=O)/C=C/C(C)=C/[C@@H]1CO[C@@H]1O[C@H](C)[C@@H](O)[C@@H](OC)[C@H]1OC [Tilmicosin]	96.5% and 94.4%	99.4%	95.6%	106%	98.5%	103%	93.3%	105%
FC(F)(F)c1ccc(/C=C/c2nc(COc3ccc(CCCCn4ccnn4)cc3)co2)cc1 [Mubritinib (TAK 165)]	68.1% and 58.5%	56.7%	67.2%	61.8%	70.1%	55.5%	49.2%	47%
CC(C)Cc1ccc([C@@H](C)C(=O)NS(C)(=O)=O)cc1 [Reparixin (Repertaxin)]	102% and 97.5%	98.4%	97.6%	99.2%	95.7%	98.4%	93.3%	105%
CNC(=O)c1cc(Oc2ccc(NC(=O)Nc3ccc(Cl)c(C(F)(F)F)c3)cc2)ccn1 [Sorafenib Tosylate]	7.11% and 11.7%	11.8%	35.8%	29.3%	9.9%	11.5%	9.8%	11.3%
O=C(O)CNC(=O)c1ccccc1 [Hippuric acid]	103% and 104%	106%	101%	112%	98.4%	107%	103%	101%
COc1cc2ncc(-c3ccccc3)nc2cc1OC [Tyrphostin AG 1296 (AG 1296)]	90.3% and 94.9%	93%	81.5%	82.2%	48.2%	56%	69.5%	65.6%
O=C(O)Cc1ccccc1Nc1c(Cl)cccc1Cl [Diclofenac Diethylamine]	102% and 108%	95.4%	105%	101%	106%	102%	105%	103%
O=C1C(N(CO)C(=O)NCO)N(CO)C(=O)N1CO (stereo not drawn) [Diazolidinyl urea]	96.3% and 98.6%	106%	98.9%	98.3%	93.8%	104%	111%	129%

Reference: the supplement of paper PMC10981050
